Hits are enriched below; roughly 32% of the tested compounds scored in any of these assays.
CYP2C19 activ – activators of human cytochrome P450 2C19. P33261. recombinant CYP2C19, luciferin-H EGE luminescence; stronger effect = higher value; 0 = fully inhibited enzyme, 1 = untreated enzyme. activation factor at 5 µM. 96,000 tested, under 10 active. AID 1025;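 active = activation factor of at least 2 at 5 µM in the primary screen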
PostGolgi yeast – growth inhibition of a yeast mutant, post-Golgi transport screen. post-Golgi transport phenotypic cell assay. AID 739. inhibition, % at 10 µM. hit rate 0.9% among 98,000;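 also: yeast cells grown in 1536-well plates; yeast grown about 18 h at 30C before absorbance read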
CYP2C9 inhib – blocks human cytochrome P450 2C9 | P11712 | CYP2C9 Supersomes, luciferin-H conversion, luminescence | inhibition, % at 5 µM | hit rate 20% among 96,000 | AID 777;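 active = blocking of liver enzyme CYP2C9 beyond about 50% at 5 µM, limit read from the data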
CYP2C19 inhib – blocks human cytochrome P450 2C19 | P33261 | CYP2C19 Supersomes, luciferin-H EGE luminescence, 30 min | inhibition, % at 5 µM | hit rate 21% among 96,000 | AID 778;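 active = CYP2C19 inhibition above a set limit at 5 µM in the primary screen, cut at about 50% in these data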
PostGolgi ctrl – inhibits growth of the yeast control strain | AID 738 | efflux-deficient yeast background strain, growth absorbance A615, 16 h | hit rate 5% among 98,000 | inhibition, % at 10 µM
CYP2C9 act – CYP2C9 (human) activation. P11712. recombinant CYP2C9, luciferin-H conversion, luminescence; stronger effect = higher value; factor 1 = untreated enzyme, 0 = blocked. activation factor at 5 µM. hit rate 1.4% among 96,000. AID 1024;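 active = activation factor of 2 or more for CYP2C9 at a 5 µM dose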
Of the large screens only hits and unclear results are named; the others gave an inactive call. Rule as the data show it, unless noted: active = inhibition above about 30%; inactive = the rest.

CN1CCN(CCN2CCn3c2nc2ccccc23)CC1	none
CCCOc1ccc(C(C)=O)cc1CSCCC#N	none (no result: CYP2C19 activ, CYP2C9 inhib, CYP2C19 inhib, CYP2C9 act)
CC(NC(=O)C1CCCCC1)C(=O)NC1=NCCS1 (stereo not given)	none
Cc1c(Br)c([N+](=O)[O-])nn1C(C)C(=O)Nc1c(C)n(C)n(-c2ccccc2)c1=O (stereo not given)	none
COc1cc(/C=N/N(C)c2ccccc2)cc(Cl)c1O	CYP2C9 inhib 58.0, CYP2C19 inhib 52.2, PostGolgi ctrl 47.7
O=C(CCC1=NS(=O)(=O)c2ccccc2N1)NC1CCCCCCC1	none
Cc1ccc(NC(=S)N2CCC(N(C)CC3CCCO3)CC2)c(C)c1 (stereo not given)	none
O=C(c1ccccc1[N+](=O)[O-])N1CCC(Cc2ccccc2)CC1	CYP2C9 inhib 60.2, CYP2C19 inhib 66.2
c1ccc(CCNc2ccc3nncn3n2)cc1	CYP2C19 inhib 64
CCOc1ccc(NC(=O)Nc2cccs2)cc1	none
COc1ccc(N(C(=O)CNC(=O)c2ccco2)C(C(=O)NC2CCCCC2)c2ccco2)cc1 (stereo not given)	none
COc1ccc(C(=O)N/C(=C/c2cccs2)C(=O)NCCCn2ccnc2)cc1OC	none
COc1ccccc1C(=O)O/N=C(/C)c1ccc(N2C(=O)C3CCCCC3C2=O)cc1 (stereo not given)	CYP2C19 inhib 53.8, CYP2C9 act 3.3
C=CCn1c(-c2csc(-c3ccc(Cl)cc3)n2)n[nH]c1=S	CYP2C19 inhib 81.0
O=C(CC1CCCC1)Nc1nnc(C2CC2)s1	CYP2C19 inhib 52.5
O=C(Nc1ccc(N2CCOCC2)cc1)c1cc2ccccc2o1	none
O=C(CC1(O)C(=O)N(Cc2ccccc2Cl)c2ccccc21)c1ccco1 (stereo not given)	PostGolgi ctrl 34
Brc1cccc(CN2CCCCCCC2)c1	CYP2C19 inhib 77
COc1nnc(-c2ccc(N3CCOCC3)c(NC(=O)c3ccco3)c2)c2ccccc12	CYP2C9 inhib 65
O=C(CSc1nnc(-c2ccccc2)n1Cc1ccco1)NCc1ccc2c(c1)OCO2	CYP2C9 inhib 67
COCCCN1C(=O)c2ccc(C(=O)Nc3ccc(OC)cc3)cc2C1=O	none
Cc1cccc(N2CCN(C(=O)Cc3ccc(Br)cc3)CC2)c1C	CYP2C19 inhib 70, PostGolgi ctrl 46
COc1ccc(NC(=O)CC2C(=O)N(c3ccc(OC)cc3)C(=O)N2C(C)C)cc1 (stereo not given)	CYP2C19 inhib 55.8
COC(=O)Cc1cc(OC)c(OC)cc1Cc1cc(OC)c(OC)cc1CC(=O)OC	CYP2C19 inhib 88
O=C(Cc1cnn(-c2ccccc2)c1)c1ccc(O)c(O)c1O	CYP2C9 inhib 79, CYP2C19 inhib 65
Cc1cc(N2CCN(C(=O)c3ccco3)CC2)n2nc(-c3cccc(Cl)c3)cc2n1	PostGolgi ctrl 52
CC1=NN(C(=O)c2csc(C)c2)C(O)(C(F)(F)F)C1 (stereo not given)	none
O=c1c2cccnc2[nH]c(=S)n1CCCN1CCN(c2ccc(F)cc2)CC1	PostGolgi ctrl 42
CCS(=O)(=O)N1CCC(C(=O)N2CCc3ccccc3C2)CC1	CYP2C19 inhib 60
NC(=O)c1cc(-c2ccccc2)nc(N2CCOCC2)n1	none
CC(=O)Nc1cc2c(cc1C(C)=O)OCCO2	none
CC12CN(S(=O)(=O)c3ccccc3)CC(C)(CN(S(=O)(=O)c3ccccc3)C1)C2	none
COc1cccc(-c2nn(-c3ccccc3)cc2C(=O)Nc2nccs2)c1	none
Cn1cccc1CC(=O)N/N=C\c1cccs1	none
CNc1c([N+](=O)[O-])cnn1-c1ccc(C)cc1	none
Cc1cc(C)c(C(=O)COC(=O)[C@H](C)Nc2ccc(C(F)(F)F)cc2[N+](=O)[O-])c(C)c1	CYP2C9 inhib 90.3, CYP2C19 inhib 79.0
COc1ccccc1/C=N/NC1=NCCCCC1	none
COc1ccc(OC)c(S(=O)(=O)N(C)CC(=O)N2CCN(c3ccccc3F)CC2)c1	CYP2C9 inhib 68.3, CYP2C19 inhib 75.7
CSCCC(C(=O)NCc1cccs1)N1C(=O)c2ccccc2C1=O (stereo not given)	none
Cc1ccc(C(=O)c2c(NC(=O)c3cccnc3)sc3c2CCCC3)cc1	PostGolgi ctrl 33
O=C(Nc1cccc(-c2cn3cccnc3n2)c1)c1ccc2c(c1)OCO2	CYP2C9 inhib 60
Cn1ccnc1C(=O)c1cc(=O)c2ccccc2o1	none
C/C(=N/Oc1nc(C)cc(C)n1)c1ccc(F)cc1	none

Screening results deposited in PubChem by several laboratories.
